Measured values as given in the antibiotic and cytotoxicity screens of Wong et al. (2023).
The campaign covered roughly 39,000 compounds. About 500 (1.3%) were called active. Shown is part of a subset that was picked to be rich in actives.

Each compound was assayed on S. aureus RN4220 (assay: growth inhibition call (relative growth <= 0.2)). Settings: 50 µM.

Growth inhibition call, active:
Cc1cccc2c3c(ccc12)C1=C(C(=O)C3=O)C(C)CO1 (centres undefined)
Cc1c2oc3c(C)ccc(C(=O)OC(C)C4NC(=O)C(C(C)C)N(C)C(=O)CN(C)C(=O)C5CCCN5C(=O)C(C(C)C)NC4=O)c3nc-2c(C(=O)OC(C)C2NC(=O)C(C(C)C)N(C)C(=O)CN(C)C(=O)C3CCCN3C(=O)C(C(C)C)NC2=O)c(N)c1=O (centres undefined)
C[C@@H]1CN([C@H](C)CO)S(=O)(=O)c2ccc(C#Cc3ccccc3)cc2O[C@@H]1CN(C)C(=O)CN(C)C
CC1(C)SC2C(NC(=O)C(N)c3ccc(O)cc3)C(=O)N2C1C(=O)O (centres undefined)
Cc1cc(O)c(C(=O)NC(C(=O)NC2C(=O)N3C(C(=O)O)=C(CSc4nnnn4C)CSC23)c2ccc(O)cc2)cn1 (centres undefined)

Growth inhibition call, inactive:
O=C(C[C@@H]1CC[C@H]2[C@@H](COC[C@H](O)CN2C(=O)Nc2ccc(Cl)cc2)O1)NCCc1ccncc1
Cc1ccc2c(c1)c1nc3ccccc3nc1n2Cc1ccccc1
CCn1cc(C(=O)N2CCN(C)CC2)c(=O)c2cc(S(=O)(=O)N(C)C)ccc21
C[C@H](CO)N1C[C@H](C)[C@@H](CN(C)Cc2ccc(F)cc2)Oc2ncc(C#Cc3cccnc3)cc2C1=O
COc1cccc(NC(=O)C[C@H]2CC[C@@H]3[C@@H](COc4ccc(NC(=O)C5CCOCC5)cc4C(=O)N3C)O2)c1
Cc1[nH]c2ccccc2c1C(=O)CSc1ccc(Cl)cc1
CCCC#Cc1cnc2c(c1)C(=O)N([C@@H](C)CO)C[C@H](C)[C@@H](CN(C)S(=O)(=O)c1cn(C)cn1)O2
Cc1noc(C)c1NC(=O)Nc1ccc2c(c1)CC(=O)N([C@H](C)CO)C[C@@H](C)[C@@H](CN(C)C(=O)Nc1ccc(C(F)(F)F)cc1)O2
COc1cccc(OC)c1C(=O)NCCCO
O=C(NC1CC1)[C@@H]1c2ccccc2C(=O)N(Cc2cc(F)cc(C(F)(F)F)c2)[C@H]1c1ccc(CO)cc1
Cn1c(=O)sn(-c2ccccc2)c1=O
C[C@@H]1CN([C@@H](C)CO)C(=O)c2cc(NS(=O)(=O)c3cn(C)cn3)ccc2O[C@@H](C)CCCCO[C@@H]1CN(C)Cc1ccc(C(F)(F)F)cc1
C[C@@H]1CCCCO[C@@H](CN(C)C(=O)C2CCCCC2)[C@H](C)CN([C@@H](C)CO)C(=O)c2cc(NC(=O)Nc3ccc(C(F)(F)F)cc3)ccc2O1
COc1cccc(C#Cc2cnc3c(c2)C(=O)N([C@@H](C)CO)C[C@@H](C)[C@@H](CN(C)C(=O)C2CCOCC2)O3)c1
C[C@H](CO)N1C[C@H](C)[C@H](CN(C)Cc2ccc(C(=O)Nc3ccccc3N)cc2)Oc2ccc(NC(=O)Cn3cnnn3)cc2C1=O
COc1ccc(CN(C)C[C@H]2Oc3ccc(NC(=O)Cn4cnnn4)cc3C(=O)N([C@@H](C)CO)C[C@H]2C)cc1
COC(=O)c1c(-c2c(Cl)cccc2Cl)noc1-c1cnn(-c2cccc(Cl)c2)c1C(F)(F)F
C[C@H]1CN([C@@H](C)CO)C(=O)c2cccc(NC(=O)Nc3ccccc3)c2O[C@@H]1CN(C)C(=O)Nc1ccc(C(F)(F)F)cc1
O=C(O)CN1C(=O)c2cccc3cccc(c23)C1=O
CC=CC1=C(C(=O)O)N2C(=O)C(NC(=O)C(N)c3ccc(O)cc3)C2SC1 (centres undefined)
Nc1ncn(C[C@@H](O)CO)c2nc(Br)nc1-2
CC(=O)N(C)C1(c2ccccc2)CCN(CCC[C@]2(c3ccc(Cl)c(Cl)c3)CCCN(C(=O)c3ccccc3)C2)CC1
O=C(O)C1=C[C@@H](O)[C@H](O)[C@H](O)C1
O=C(O)[C@@H]1C(=CCO)O[C@H]2CC(=O)N12
C[C@@H]1CN([C@H](C)CO)C(=O)c2cc(NC(=O)Nc3ccc4c(c3)OCO4)ccc2O[C@@H](C)CCCCO[C@@H]1CN(C)C(=O)c1ccccc1
COC(=O)c1c(CC[C@@H](CO)NC(=O)N[C@@H](Cc2ccccc2)Cn2cc(C3(O)CCCCC3)nn2)oc(C(C)=O)c1C(=O)OC
CO[C@@H]1CN(C)C(=O)c2cc(NC(=O)C3CC3)ccc2OC[C@@H](C)N(C(=O)Nc2ccc(C(F)(F)F)cc2)C[C@H]1C
CC(/C=C/C(=O)NO)=C\c1ccccc1OCc1cn(-c2cccc(N(S(=O)(=O)c3ccc(C)cc3)S(=O)(=O)c3ccc(C)cc3)c2)nn1
C[C@@H]1CCCCO[C@H](CN(C)C(=O)Nc2cccc3ccccc23)[C@H](C)CN([C@@H](C)CO)C(=O)c2cc(NS(=O)(=O)c3ccc(Cl)cc3)ccc2O1
